From PubChem BioAssay (NCI)
The panel holds about 83,000 compounds, 20% with a hit somewhere; the sample as a whole holds those more often.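 96-well plates, one dose, 48 hours. Percent growth reported; active if below 10.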 Unmarked numbers belong to inactive results. The source made the active and inactive calls.

Test system: MDA-MB-468 breast
Assay: NCI-60 one-dose screen, 48 h (100 = growth as untreated, 0 = no growth, -100 = all killed)
Conditions: 10 µM unless noted

Point of comparison: `C/C(=N\Nc1nc(C)cs1)c1cc2ccccc2o1`, growth 82.6%. Against it:
- N#Cc1nc(-c2ccc(F)cc2)oc1S(=O)(=O)N1CCCCC1 — lower, 52.7%
- C/C(=C(/c1ccc(O)cc1)c1ccc(OCCN2CCCCCC2)cc1)c1ccccc1 — lower, 31.8%
- O=C(NNC(=O)c1ccncc1)Nc1ccc([N+](=O)[O-])cc1 — higher, 106%
- COc1ccc(NC(=O)c2cccc(-c3cc(=O)c4c(O)c(OC)c(OC)cc4o3)c2)cc1 — higher, 84.3%
- O=C(CNc1nc(-c2cccc([N+](=O)[O-])c2)cs1)Nc1cccc([N+](=O)[O-])c1 — lower, 14.3%
- Cc1nn(-c2ccc(F)cc2)c2ncnc(Oc3ccc(NC(=O)Nc4ccc(Cl)c(C(F)(F)F)c4)cc3)c12 — higher, 97.8%
- O=C1CC(c2nc3ccccc3[nH]2)CN1C1CCCCC1 (stereo not given) — higher, 110%
- COc1cccc(/C=N/C(=S)NC2(C)C3CCC(C3)C2(C)C)c1O (stereo not given) — lower, 57%
- Brc1ccc(SSc2ccc(Br)cc2)cc1 — higher, 87%
- O=C(Nc1ccc(Cl)cc1)Nc1nc2ccc(OC(F)(F)F)cc2o1 — higher, 89%
- OC1OC(COC(c2ccccc2)(c2ccccc2)c2ccccc2)C(O)C(O)C1O (stereo not given) — higher, 89.7%
- NNCCc1ccc(NC(=O)CCCc2ccc(/C=C/C(=O)NO)cc2)cc1 — lower, 18%
- Cc1nc(Nc2ccccn2)sc1C(=O)/C=C/c1ccc(Cl)cc1 — lower, 16.4%
- Cn1cc(-c2cc(N)n3nc(-c4cn(C)c5ccc(F)cc45)cc3n2)c2cc(F)ccc21 — lower, 12.3%
- COc1nc(OC)nc(-c2cc(C(=O)c3ccc(Br)cc3)n3cc(C)cc(C)c23)n1 — lower, 51%
- CC(C)NS(=O)(=O)c1cccc(-c2ccc3c4c(n(CCCN(C)C)c(=O)c3c2)-c2ccccc2C4=O)c1 — higher, 99.3%
- Cc1ccc(O)c(NC(=O)c2cccc(Nc3ccnc(C(F)(F)F)c3)c2)c1 — lower, 46%
- O=C1Nc2ccc(Br)cc2/C1=N/c1n[nH]c(=S)s1 — higher, 103%
- CC1=CSC2=NCCN12 — higher, 118%
- Nc1nc2c(ncn2C2OC3COP(=O)(O)OC4C(COP(=O)(O)OC2C3O)OC(n2cnc3c(N)ncnc32)C4O)c(=O)[nH]1 (stereo not given) — higher, 116%
- CC(C)C(=O)OCCOc1ccc(C(C)(C)C)cc1 — higher, 102%
- COc1ccccc1S(=O)(=O)Nc1ccc2c(c1)CN(C)C(=O)N2 — lower, 21.1%
- COc1ccc(C2(O)CCCCC2)cc1 — higher, 95.2%
- CCOC(=O)c1c(NC(=S)Nc2ccc([N+](=O)[O-])cc2)sc2c1CCCCC2 — lower, 71.2%
- CCOC(CNCc1cc(C)c2[nH]c3ccccc3c2c1C)OCC — lower, 67.6%
- CC(=O)c1nc2ccccc2n1CCNC(N)=O — lower, 60.8%
- O=C1CC(c2cccc(-c3cccnc3)c2)=Nc2ccc(Br)cc2N1 — lower, 10.5%

`O=C1c2ccccc2C(=O)c2c1ccc(C(Br)Br)c2Cl` was tested, and the growth was -12.6% (active).
`CC1=C([Se]CC(OC(=O)[C@@H](CO)NC(=O)OC(C)(C)C)C(=O)NC(C)(C)C)C(=O)c2ccccc2C1=O` (stereo not given in full) was tested, and the growth was -74.2% (active).
With `O=C(CCN1CCCC1)Nc1ccc2c(NCCCc3ccccc3)c3ccccc3nc2c1` the growth was -38.5% (active).
For `CC(C)(O)c1cncc(-c2ccc3ncnc(N4CCc5cc(F)c(Cl)cc54)c3c2)c1`, the growth was -36% (active).
In the case of `C=CC(=O)Nc1cccc(Oc2nc(Nc3ccc(N4CCN(C)CC4)cc3)nc3ccsc23)c1`, the growth is reported as -69.1% (active).
For `CN1CCN(Cc2ccc(NC(=O)c3cncc(C#Cc4cnc5ccc(OCC(F)F)nn45)c3)cc2C(F)(F)F)CC1`, the growth was -65.5% (active).
With `CO[C@H]1CC[C@@]2(C)C(=CC[C@H]3[C@@H]4C[C@H](O)C[C@@]4(C)CC[C@@H]32)C1` the growth was -12.8% (active).
With `COc1ccc(-c2nc(/C=N/Nc3cc(C)nc4ccc(Br)cc34)c(C)o2)cc1` the growth was -78.9% (active).
In the case of `CC(C)c1ccc(NC(=O)Cc2ccc(Nc3ncnc4cc(-c5cnn(CCN(C)C)c5)ccc34)cc2)cc1`, the growth is reported as -86.9% [30 µM] (active).
In the case of `CS(=O)(=O)Nc1ccc(Nc2c3ccccc3nc3cc([N+](=O)[O-])ccc23)cc1`, the growth is reported as -43.3% (active).
With `COc1ccc(-c2cc(-c3ccccc3)nc(SCCCC(=O)NO)n2)cc1` the growth was -50.5% (active).

With `COc1ccc2cc(C(=O)N3CCC([C@@H](C)C(=O)NCc4ccc5c(c4)OCO5)CC3)[nH]c2c1` the growth was 41.1% [50 µM].
